Rows were chosen to be rich in hits. Some 1.1% of all compounds tested hit in one or more screens of this group.
S1P4 antagonist: S1P4 receptor antagonists, primary screen, cell-based | Sphingosine 1-phosphate receptor 4 (Homo sapiens), O95977 | S1P4-expressing cells, antagonist mode, reporter read-out | 220,000 tested, 0.26% active | AID 1510, 2009 | inhibition, % at 4.98 µM; in the data active = inhibition above about 29%;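 also: 0% = wells stimulated with agonist and 100% = vehicle wells without agonist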
Target sequence (O95977 whole entry, looked up): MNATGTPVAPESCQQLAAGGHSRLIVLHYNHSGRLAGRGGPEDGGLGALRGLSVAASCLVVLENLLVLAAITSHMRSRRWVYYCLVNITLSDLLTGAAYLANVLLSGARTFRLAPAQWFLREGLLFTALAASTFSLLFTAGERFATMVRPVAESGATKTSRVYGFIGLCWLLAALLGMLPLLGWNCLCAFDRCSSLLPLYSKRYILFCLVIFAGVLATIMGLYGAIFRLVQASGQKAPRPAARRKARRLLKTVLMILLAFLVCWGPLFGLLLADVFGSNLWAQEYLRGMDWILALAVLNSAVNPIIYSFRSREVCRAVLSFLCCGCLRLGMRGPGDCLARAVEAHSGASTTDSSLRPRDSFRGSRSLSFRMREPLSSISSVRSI
S1P4 agonist: S1P4 receptor agonists, primary screen, cell-based; Sphingosine 1-phosphate receptor 4 (Homo sapiens), O95977; S1P4-expressing cell line, agonist reporter assay; activation, % at 4.98 µM; 220,000 tested, 0.35% active; AID 1509, 2009; in the data active = activation above about 11%;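 also: 0% = DMSO vehicle and 100% = reference agonist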
UBC9 SUMO inh: inhibitors of in vitro SUMOylation cascade, primary screen, biochemical, HTRF, uHTS | HTRF SUMOylation assay, SAE1/SAE2 + UBC9 | SUMO-conjugating enzyme UBC9 (Homo sapiens), P63279 | inhibition, % at 35 µM | 290,000 tested, 0.36% active | AID 2006, 2009; in the data active = inhibition above about 50%, passing the limit was not always enough
Target sequence (P63279 whole entry, looked up): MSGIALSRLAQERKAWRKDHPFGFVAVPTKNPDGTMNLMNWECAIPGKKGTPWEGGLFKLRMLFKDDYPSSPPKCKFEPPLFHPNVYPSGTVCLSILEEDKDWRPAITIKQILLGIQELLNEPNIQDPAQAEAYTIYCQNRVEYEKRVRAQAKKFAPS
p97 ATPase inh: inhibitors of human p97 ATPase, primary screen, biochemical | Transitional endoplasmic reticulum ATPase (Homo sapiens), P55072 | recombinant p97 ATPase, Kinase-Glo ATP luminescence, 3 h | 220,000 tested, 0.42% active | inhibition, % at 8 µM | AID 1481, 2009; in the data active = inhibition above about 15%;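 also: 0% = DMSO vehicle and 100% = wells lacking enzyme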
DTT redox prof: compounds producing H2O2 with reducing agent – biochemical, NIH compound library profiling, artefact control for MLSCN library redox annotation, primary screen. AID 878, 2007. 200,000 tested, 0.03% active. activation, % at 10 µM. DTT-dependent redox cycling H2O2, phenol red/HRP absorbance; 100% = 100 µM peroxide control, 0% = buffer;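 active = activation of at least 50% relative to the plate's high and low controls in the primary single-dose screen; inactive = activation below 50%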;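 also: compound incubated with DTT at 0.8 mM final as the reducing agent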
S1P3 antagonist: S1P3 receptor antagonists, primary screen, cell-based; Sphingosine 1-phosphate receptor 3 (Homo sapiens), Q99500; CHO S1P3 NFAT-BLA reporter, FRET fluorescence, antagonist mode; inhibition, % at 4.98 µM; 170,000 tested, 0.27% active; AID 485, 2006;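 active = inhibition above the plate cutoff, the mean inhibition of test wells on that plate plus 3 SD, cut at about 28% in these data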;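 also: cells challenged with S1P at its EC80 of 0.8 µM; blue over green emission ratio from cleaved BLA substrate after 4 h stimulation; 0% = S1P-stimulated wells and 100% = unstimulated DMSO-only wells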
p97 inh conf: p97 ATPase inhibitors, retest, confirmation, biochemical; shares compounds with p97 ATPase inh; recombinant p97 ATPase, Kinase-Glo ATP luminescence; inhibition, % at 8 µM; 760 tested, 44% active; AID 1517, 2009;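 active = percent inhibition of p97 ATPase above a set limit, the primary screen's mean plus 3 SD, cut at about 15% in these data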;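 also: 0% = DMSO wells and 100% = wells lacking p97 protein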
An asterisk follows results filed as active; nt = no result given.

SMILES	S1P4 antagonist	S1P4 agonist	UBC9 SUMO inh	p97 ATPase inh	DTT redox prof	S1P3 antagonist	p97 inh conf
Cc1cc(C)c(C)c(S(=O)(=O)N2CCN(C)CC2)c1C	-1	2	11	2	1	-9	nt
O=C(O)C1CSC(c2ccc(O)c([N+](=O)[O-])c2)N1 (configuration not stated)	3	-3	-42	16*	-1	-21	7
CCS(=O)(=O)CCSc1nc2ccccc2s1	-21	-1	10	-7	-1	-23	nt
Cc1[nH]c2ccccc2c1C(=O)COC(=O)c1ccc([N+](=O)[O-])s1	1	-1	-2	39*	1	-23	31*
O=C(NN1C(=O)/C(=C/C=C/c2ccco2)SC1=S)c1ccccc1O	-9	1	79*	55*	nt	0	21*
C=CCNc1nc(Nc2ccc(OC)cc2)nc(OCC)n1	-5	-4	-6	0	0	nt	nt
CCOC(=O)c1ccc(N=c2sc(C(=O)OC)cc(=O)n2Cc2ccco2)cc1	14	-1	-14	5	-1	-34	nt
c1ccc(-c2csc(-n3cccn3)n2)cc1	-3	0	20	-3	0	0	nt
Clc1c(Cl)c(Cl)c2n[nH]nc2c1Cl	12	-1	34	19*	nt	-9	15*
COc1ccc(Cl)cc1NC(=O)CC(C)=O	-12	-3	-7	17*	0	6	9
CC(Sc1ccsc1[N+](=O)[O-])C(=O)NCc1ccccc1 (configuration not stated)	4	6	-2	16*	0	9	8
O=C(NC1CC1)C1=C[C@H](c2ccc(C(F)(F)F)cc2)C[C@H](OCc2ccc(CO)cc2)O1	12	-1	6	0	0	-8	nt
O=C(O)Cc1cn(Cc2ccc(F)cc2)c2ccccc12	-6	1	17	4	0	1	nt
CC1=NN(Cc2ccccc2)C(=O)C1C(c1ccc(Cl)cc1)C(C#N)C#N (configuration not stated)	-8	-2	-8	18*	0	-6	9
CSc1nc(N(CCO)CCO)c2sc3nc(-c4ccco4)c4c(c3c2n1)CCC4	-9	-1	62*	20*	0	nt	15
Cc1ccc(S(=O)(=O)Nc2ccc(Br)cc2C(NCC(=O)O)c2ccccc2)cc1 (configuration not stated)	-13	0	-12	-3	0	-14	nt
Cc1ccc(-n2c(C)cc(/C=C3\SC(=O)NC3=O)c2C)cc1	nt	nt	15	nt	nt	nt	nt
CC1=NN(c2nc(-c3ccc(Cl)cc3)cs2)C(=O)C1	1	1	47	16*	-6	nt	7
CCC(NC(=O)Nc1ccc(O)cc1)(C(F)(F)F)C(F)(F)F	-13	3	50	37*	0	nt	5
N#C/C(=C/c1ccco1)C(N)=S	5	-2	29	27*	nt	-13	10
CN1CN(C)c2cccc3cccc1c23	-14	1	35	29*	1	nt	5
CCS(=O)(=O)Nc1c(C(=O)O)[nH]c2ccccc12	-4	3	39	20*	-3	4	6
CN1CCN(CCCNC(=O)c2cn(C3CCCCC3)c(=O)c3c2c2ccccc2n3C)CC1	9	2	-19	23*	0	nt	4
Cc1c(-c2ccccc2)c(=O)oc2cc(O)ccc12	nt	nt	35	nt	nt	nt	nt
COc1ccc(S(=O)(=O)C(C#N)c2nc3ccccc3nc2N2CCC(C)CC2)cc1 (configuration not stated)	nt	nt	64	nt	nt	nt	nt
SMILES	S1P4 antagonist	S1P4 agonist	UBC9 SUMO inh	p97 ATPase inh	DTT redox prof	S1P3 antagonist	p97 inh conf
CCOCCCNC(=O)c1ccc(Cn2c(=S)[nH]c3c([nH]c4ccc(OC)cc43)c2=O)cc1	-21	0	18	-6	0	-8	nt
CCC(=Nc1ccc(N)cc1)C1=C(O)C(C(=O)OC)C(C)(C)CC1=O (configuration not stated)	-7	1	36	15*	3	-1	4
CCN(CC)c1cc(C)c2cc(NC(=O)CNC(C)=O)ccc2n1	-13	0	22	25*	0	nt	4
COc1cc(/C=C(\C#N)C(=O)Nc2cccc(C(=O)O)c2)ccc1OCc1ccc(C)cc1	nt	nt	20	nt	nt	nt	nt
CCOC(=O)c1sc(NC(=O)c2c(C)nn(Cc3ccccc3)c2C)cc1C	-3	1	-15	20*	-3	13	6
COC(=O)c1ccc(NC(=O)CSc2nncn2-c2ccccn2)cc1	nt	nt	-11	nt	nt	nt	nt
O=C(NC(=C(Cl)Cl)S(=O)(=O)c1ccc(Cl)cc1)c1ccccc1	5	0	6	25*	nt	-6	27*
COc1cc2c(cc1OC)CN(C(=O)CSc1nc3[nH]ncc3c(=O)n1-c1ccccc1)CC2	-9	1	20	20*	0	-24	12
COc1ccc(NS(=O)(=O)c2ccc(/C=C/C(=O)O)cc2)cc1S(=O)(=O)N1CCOCC1	-14	1	17	1	nt	0	nt
O=C1C=C(NCc2ccccc2)c2ccccc2C1=O	5	-1	99	48*	0	-2	33*
CCOc1cc(CNc2ccc(O)cc2)cc(Br)c1OCc1ccccc1F	-10	0	46	8	2	nt	nt
CS(=O)(=O)c1ccc(NC(=O)c2cccc(S(=O)(=O)N3CCN(Cc4ccccc4)CC3)c2)cc1	nt	nt	-8	nt	nt	nt	nt
Cc1ccc(NC(=O)CSc2nc3[nH]ncc3c(=O)[nH]2)c(C)c1	-12	4	6	-1	0	-9	nt
CC(Sc1ccsc1[N+](=O)[O-])C(=O)NCCc1ccc(Cl)cc1 (configuration not stated)	-2	0	21	-2	0	nt	nt
CCOc1cc(/C=C2/C(=O)N(c3ccccc3)N=C2C)ccc1OC(=O)c1ccco1	-7	1	71	27*	1	nt	1
CN(CCO)c1nc(N)c(C#N)c(CC#N)c1C#N	5	2	23	3	nt	1	nt
N=C1S/C(=C\c2ccco2)C(=O)N1c1ccc2c(c1)OCO2	-14	2	nt	4	0	-10	nt
Cc1[nH][nH]c(=O)c1C(c1ccc(-c2ccc(Cl)c(C(=O)O)c2)o1)c1c(C)[nH][nH]c1=O	-12	1	96	16*	0	-8	35*
CCOc1ccccc1CN1C(=O)c2ccccc2C1C(=O)NC(C)CC (configuration not stated)	-9	1	4	19*	0	nt	9
CCc1ccc(CN2C(=O)c3ccccc3C2C(=O)NC(C)CC)cc1 (configuration not stated)	nt	nt	-14	nt	nt	nt	nt
